Source: PubChem BioAssay (NCI)
About 79,000 compounds went through this panel and 15% of them were active in at least one assay; those are over-represented in the sample as a whole. Active and inactive are the calls of the source. Cut-off read from the data, not from the text of the source: active = growth inhibition above about 70%; inactive = the rest. Where a SMILES comes first, the peptide text is derived from it. [ ]: non-standard residue; d: D form. The star is where a group is joined. ξ: configuration not given here. ξL = CC(C)CC(N)C(=O)O; ClAc = O=C(CCl)*

test: NCI Yeast Anticancer Drug Screen. Data for the mlh1 rad18 strain (AID 175); details: S. cerevisiae mlh1 rad18 strain growth inhibition; at 50.0 µM; stronger effect = higher value
Procedure, shortened: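 Steps: expose repair-defective yeast to compound; measure growth; express inhibition against vehicle-treated controls.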

Row | SMILES | growth inhibition
1 | CC1CCN(c2ccc([N+](=O)[O-])cc2)CC1 | -9.05% (inactive)
2 | Cn1c(=S)sc2ccc3ccccc3c21 | -25.9% (inactive)
3 | OCC1OC(Nc2ccccc2O)C(O)C(O)C1O (configuration not stated) | 25.7% (inactive)
4 | CCOC(=O)c1sc(N)nc1-c1ccccc1 | 24.6% (inactive)
5 | ClCCOC(OCCCl)OCCCl | 4.85% (inactive)
6 | CCCCCCCCCCCCCCCc1cc(=S)n(C)c2ccc(C)cc12 | 16.1% (inactive)
7 | C(=NCC1CCC(CN=Cc2ccco2)CC1)c1ccco1 (configuration not stated) | -12.5% (inactive)
8 | CCCOC(=O)C(=O)C(C#N)c1ccccc1 (configuration not stated) | 16.9% (inactive)
9 | COc1ccc(NC(=S)N(C)C)cc1 | 3.1% (inactive)
10 | COc1cc(-c2cc(=O)c3c(C)cc(O)cc3o2)cc(OC)c1OC | 45.6% (inactive)
11 | CC1(O)CC2CC1C(C(=O)O)C2C(=O)O (configuration not stated) | -15.1% (inactive)
12 | CCCCCCCCCCCC(=O)CCCCC | -29.4% (inactive)
13 | COC(=O)C1=CCCC2CN3CCc4c([nH]c5ccccc45)C3CC12 (configuration not stated) | 18% (inactive)
14 | CC(=O)c1cccc(OCc2ccccc2)c1 | 8.4% (inactive)
15 | O=C1OC(=O)C2C1OC1C(=O)OC(=O)C12 (configuration not stated) | -28.1% (inactive)
16 | C[N+]12CCC34c5ccccc5NC3C3C(CC(=O)[O-])OCC=C(C1)C3CC42 (configuration not stated) | -31% (inactive)
17 | CCCCCCCCCOCC(O)COc1ccccc1[N+](=O)[O-] (configuration not stated) | -5.5% (inactive)
18 | O=C(N/N=C/c1ccc2c(c1)CCC2)c1cccc([N+](=O)[O-])c1 | -15.8% (inactive)
19 | Clc1ccc(C=NCCN=Cc2ccc(Cl)c(Cl)c2)cc1Cl | -9.3% (inactive)

Row | SMILES | growth inhibition
20 | COc1ccc(/C=C/C(=O)c2ccc(Cl)cc2)c(OC)c1 | 8.75% (inactive)
21 | Nc1ccccc1SC1CC(=O)N(c2cccc3ccccc23)C1=O (configuration not stated) | -12.8% (inactive)
22 | CC(C)Oc1ccc(C(=O)NS(=O)(=O)c2ccc(N)cc2)cc1 | -8.4% (inactive)
23 | COc1cccc(/C=C/C(=O)c2ccc(Cl)cc2)c1OC | 16.2% (inactive)
24 | CCCCCCC(=O)CCCCCCCCCCCCC(=O)OC | 12.7% (inactive)
25 | O=C(CCCCCCCCCCBr)OCc1ccccc1 | 5.9% (inactive)
26 | CC(C)C(C(=O)c1ccccc1)c1ccccc1 (configuration not stated) | -3.55% (inactive)
27 | COc1cccc(CNc2ccc(SC)cc2)c1OC | 18.9% (inactive)
28 | Cc1n[nH]c(=O)n(/N=C\c2c[nH]c3ccccc23)c1=O | -1.55% (inactive)
29 | COc1ccc2ccccc2c1/C=N/N1CCCCC1 | 1.05% (inactive)
30 | C(=C/c1ccc(/C=C/c2ccccc2)cc1)/c1ccccc1 | -26.8% (inactive)
31 | O=C1NC(c2ccc3ccccc3c2)Nc2ccccc21 (configuration not stated) | 19.1% (inactive)
32 | N#C/C(=C/c1ccccc1Cl)C(N)=O | 6.15% (inactive)
33 | CC(C)CC(NC(=O)CCl)C(=O)NCC(=O)O (configuration not stated) (ClAc-[ξL]-Gly-OH) | -3.75% (inactive)
34 | CCOC(=O)CCc1ccc(O)c(O)c1 | 15.6% (inactive)
35 | NC(=O)c1ccccc1OCC(O)CO (configuration not stated) | 26.1% (inactive)
36 | S=C(S)NC1CCCCCCCCCCC1 | 39% (inactive)
37 | Cc1ccccc1Nc1n[nH]c(=S)s1 | 33% (inactive)
